Inconclusive results are not listed. Calls of active or inactive are those of the source. Calls come from the whole dose curve; as a rule, active = well fitted curve in the direction sought with a large enough effect; inconclusive = small, poorly fitted or top-dose-only effect, or another doubt; inactive = no such curve, though single readings can be large; an effect the other way counts as inactive or inconclusive. *1 amine or outer side, *2 acyl side, *3 side chain or, on linkers, in order; H or OH if unused. Where a SMILES comes first, the peptide text is derived from it. Bridges are numbered along the chain shown (N, C = ends). [ ]: non-standard residue; d: D form. The star is where a group is joined. ξ: configuration not given here. ξhTyr(3S-OH,4S-OH,3'-OSO3H) = NC(C(=O)O)[C@H](O)[C@@H](O)c1ccc(O)c(OS(=O)(=O)O)c1; Orn(4R-OH,5R-OH) = O=C([C@H](C[C@@H](O)[C@@H](O)N[*:3])N[*:1])[*:2]; X2 = CCCCCOc1ccc(-c2cc(-c3ccc(C(=O)*)cc3)no2)cc1; X3 = C[C@H]1CN([*:1])C(C(=O)[*:2])[C@H]1O; ξGln(3R-OH) = NC(=O)C[C@@H](O)C(N)C(=O)O; ξPro(4R-OH) = O=C(O)C1C[C@@H](O)CN1; ξThr(3R) = C[C@@H](O)C(N)C(=O)O
Key:
HACAT = experiment: qHTS assay to identify novel small-molecules to repurpose for Merkel cell carcinoma treatment (AID 1296009); settings: MCC and control cell lines, CellTiter-Glo viability, 72 h; at 44.8 µM (top of the series) unless noted; note: nearly all actives have a fitted effect of over 60% in size
Outline: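 qHTS format: cells treated with library compounds in DMSO across 8 (NPC) or 11 (MIPE) concentrations. Readout after 72 hr at 37 degree celsius was CellTiter-Glo luminescence.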

C33A = experiment: Primary qHTS to identify gynecologic anti-cancer compounds using libraries of approved drugs and bioactive compounds (AID 1345084); settings: Gynecologic cancer cell panel viability, ATPlite luminescence, 48 h; series mostly up to 57.5 µM; note: nearly all actives have a fitted effect of over 55% in size
Outline: (§1)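 Cell viability after 48 h drug treatment, ATPlite luminescence readout; five doses.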

CAOV3 = experiment: as above; settings: Gynecologic cancer cell panel viability, ATPlite luminescence, 48 h; series mostly up to 57.5 µM
Outline: as §1

Es-2 = experiment: as above; settings: Gynecologic cancer cell panel viability, ATPlite luminescence, 48 h; series mostly up to 57.5 µM
Outline: as §1

HeLa = experiment: as above; settings: Gynecologic cancer cell panel viability, ATPlite luminescence, 48 h; series mostly up to 57.5 µM
Outline: as §1

Hek293T = experiment: as above; settings: Gynecologic cancer cell panel viability, ATPlite luminescence, 48 h, control line for the selectivity index; series mostly up to 57.5 µM
Outline: as §1

JEG-3 = experiment: as above; settings: Gynecologic cancer cell panel viability, ATPlite luminescence, 48 h; series mostly up to 57.5 µM
Outline: as §1

CASKI = experiment: as above; settings: Gynecologic cancer cell panel viability, ATPlite luminescence, 48 h; series mostly up to 57.5 µM
Outline: as §1

Measured: Potency

Cc1nc(-c2cccnc2)sc1C(=O)Nc1ccccc1-c1cn2c(CN3CCOCC3)csc2n1
not listed: CASKI
inactive: all other assays above

C=C1CC2C3(C)C(O)CC(=O)C(C)(C)C3C(O)C(OC(C)=O)C2(C)C2C(=O)OC(C)(C(=O)OC)C(=O)C12C (configuration not stated)
inactive: HACAT inactive [at 17.4 µM] | C33A | CASKI | Es-2 | HeLa | Hek293T | JEG-3

C/C=C(\C)C(=O)OC1C2(O)CC3=C4CC(=O)OC(c5ccoc5)C4(C)CCC3C(C)(C2=O)C(C(OC(C)=O)C(=O)OC)C1(C)C (configuration not stated)
inactive: HACAT inactive [at 17.4 µM] | C33A | CAOV3 | Es-2 | HeLa | Hek293T | JEG-3

CCCCCOc1ccc(-c2cc(-c3ccc(C(=O)N[C@H]4C[C@@H](O)[C@@H](O)NC(=O)C5[C@@H](O)[C@@H](C)CN5C(=O)C([C@H](O)CC(N)=O)NC(=O)C([C@H](O)[C@@H](O)c5ccc(O)c(OS(=O)(=O)O)c5)NC(=O)C5C[C@@H](O)CN5C(=O)C([C@@H](C)O)NC4=O)cc3)no2)cc1 (stereo partly drawn) (X2-[Orn(4R-OH,5R-OH)][ξThr(3R)][ξPro(4R-OH)][ξhTyr(3S-OH,4S-OH,3'-OSO3H)][ξGln(3R-OH)][X3]; lactam 1-C)
inactive: HACAT inactive [at 17.4 µM] | C33A | CAOV3 | Es-2 | HeLa | Hek293T | JEG-3

CC1(C)CC[C@]2(C(=O)O)CC[C@]3(C)C(=CCC4[C@@]5(C)CC[C@H](O)C(C)(C)C5CC[C@]43C)C2C1 (some centres not stated)
inactive: HACAT inactive [at 17.4 µM] | C33A | CASKI | Es-2 | HeLa | Hek293T | JEG-3

C=C(C)[C@@H]1CC[C@]2(C(=O)O)CC[C@]3(C)[C@H](CCC4[C@@]5(C)CCC(=O)C(C)(C)C5C(O)C[C@]43C)C12 (some centres not stated)
inactive: HACAT inactive [at 17.4 µM] | C33A | CASKI | Es-2 | HeLa | Hek293T | JEG-3

C/C=C/C=C/C=C/C(=O)OC1C=C2C(O)OC(=O)[C@]2(O)[C@@]2(C)CCCC(C)(C)[C@H]12 (some centres not stated)
inactive: HACAT inactive [at 17.4 µM] | C33A | CAOV3 | CASKI | Es-2 | HeLa | Hek293T | JEG-3

COc1c(C)c(OCC=C(C)C)cc2c1CNC2=O
inactive: all assays above

C=C(CO)C(=O)O[C@H]1C[C@@]23O[C@@H]2CC/C(=C/[C@H]2OC(=O)C(=C)[C@H]12)CO[C@H]3O
not listed: CAOV3
inactive: all other assays above

CC(C)(O)C1OC1C1=CC(=O)C2(C)OC2C1O (configuration not stated)
not listed: CASKI
inactive: all other assays above

C[C@H]1[C@H](C)CC[C@]2(C(=O)O)CC[C@]3(C(=O)O)C(=CCC4[C@@]5(C)CC[C@H](O[C@@H]6O[C@@H](C)[C@H](O)[C@@H](O)[C@H]6O)C(C)(C)C5CC[C@]43C)[C@H]12 (some centres not stated)
inactive: HACAT inactive [at 17.4 µM] | C33A | CAOV3 | Es-2 | HeLa | Hek293T | JEG-3

COC(=O)C1=COC(O[C@@H]2O[C@H](COC(=O)/C=C/c3ccc(O)cc3)[C@@H](O)[C@H](O)[C@H]2O)C2C(CO)=CCC12 (some centres not stated)
inactive: HACAT inactive [at 17.4 µM] | C33A | CAOV3 | CASKI | Es-2 | HeLa | JEG-3

O=C(NCCN1CCCC1)c1cc(-c2ccc(CN3CCOCC3)cc2)nc2ccc(F)cc12
inactive: HACAT inactive [at 17.4 µM] | C33A | CASKI | Es-2 | HeLa | Hek293T | JEG-3

CC1(C)C[C@H]2C=C(C=O)[C@]3(C(=O)O)C[C@]3(C)[C@H]2C1
not listed: Es-2
inactive: all other assays above

CC1(C)C2CCC1(C)C(OC(=O)C(O)(CC(=O)O)CC(=O)O)C2 (configuration not stated)
not listed: Hek293T
inactive: all other assays above
